# According to PubChem BioAssay (Tox21):
# Inconclusive results are not listed. A call without a number means that no potency is given here. A number with no mark means an inactive call. Calls of active or inactive are those of the source. Unless noted, the call rests on the fitted dose curve; in most records, active means well fitted curve in the direction sought with a large enough effect in the repeat runs; inconclusive means weak or mixed curves; inactive means no such curve, though single readings can be large; an effect the other way counts as inactive or inconclusive.
# Experiments:
# [1] = molecular target: Aryl hydrocarbon receptor (Homo sapiens) (UniProt P35869); test: qHTS assay to identify small molecule that activate the aryl hydrocarbon receptor (AhR) signaling pathway (AID 743085);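 further: HG2L7.5c1 human HepG2 liver cells with stably integrated DRE-driven firefly reporter; series mostly up to about 70 µM; nearly all actives have a fitted effect of over 15% in size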
# Summary of the method: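 Compounds were tested in HepG2 hepatocellular carcinoma cells harbouring a stably integrated luciferase gene under control of 20 DREs. Increased reporter signal after 24 h treatment at 37C was taken as AhR activation.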
# [2] = qHTS assay to identify small molecule that activate the aryl hydrocarbon receptor (AhR) signaling pathway - cell viability counter screen (AID 743086); further: nearly all actives have a fitted effect of over 45% in size; further: potency means the concentration at half of the fitted maximal effect
# Summary of the method: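 HepG2-AhR-luc (HG2L7.5c1) cells, 4000/well, were preincubated 5 h at 37C, exposed to compound in qHTS format for 24 hr at 37C, then given CellTiter-Fluor for 30 min; viability was read as fluorescence in the reporter wells.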
# [3] = molecular target: Peroxisome proliferator-activated receptor gamma (Homo sapiens) (UniProt P37231); test: qHTS assay to identify small molecule agonists of the peroxisome proliferator-activated receptor gamma (PPARg) signaling pathway (AID 743094; active means well fitted activation curve with a large enough effect in the signal ratio in the repeat runs, not every such curve was filed as active; the % refers to the signal ratio)
# Summary of the method: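 Cell-based bla reporter, HEK293H background, PPARg-driven UAS. Pre-incubation 5 h, 37C, 5% CO2. Compound 17 h, 37C. Substrate 1 h RT; fluorescence.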
# [4] = molecular target: Peroxisome proliferator-activated receptor gamma (Homo sapiens) (UniProt P37231); test: qHTS assay to identify small molecule antagonists of the peroxisome proliferator-activated receptor gamma (PPARg) signaling pathway (AID 743191; calls by dose curve; further: series mostly up to about 63 µM; nearly all actives have a fitted effect of over 30% in size)
# Summary of the method: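 GeneBLAzer PPARg UAS-bla HEK293H cells carrying a UAS-driven beta-lactamase reporter were plated at 3000 cells/well, preincubated 5 h at 37C, then given compound for 17 h at 37C; LiveBLAzer B/G FRET substrate was read after 1 h at room temperature.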
# [5] = qHTS assay to identify small molecule antagonists of the peroxisome proliferator-activated receptor gamma (PPARg) signaling pathway - cell viability counter screen (AID 743194); further: nearly all actives have a fitted effect of over 55% in size
# Summary of the method: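 PPARg-UAS-bla HEK293H cells were plated, rested 5 h at 37 C, then treated with compounds plus rosiglitazone (50 nM final) for 17 h at 37 C; viability was then read by CellTiter-Glo luminescence after 30 min at room temperature.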
# [6] = qHTS assay for small molecule agonists of the antioxidant response element (ARE) signaling pathway - cell viability counter screen (AID 743203; calls by dose curve; further: nearly all actives have a fitted effect of over 55% in size)
# Summary of the method: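 Measured in the same wells as the beta-lactamase ARE reporter, this read-out is CellTiter-Glo luminescence from HepG2 ARE-bla cells given compounds for 16 hrs.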
# [7] = qHTS assay for small molecule activators of the heat shock response signaling pathway - cell viability counter screen (AID 743209); further: nearly all actives have a fitted effect of over 50% in size
# Summary of the method: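 Same-well multiplex: after 2.5 h room-temperature incubation with LiveBLAzer B/G substrate and fluorescence reading, CellTiter-Glo reagent was added to HSE-bla HeLa cells that had received compound for 5 h at 37 C; luminescence read after 30 min.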
# [8] = qHTS assay for small molecule activators of the heat shock response signaling pathway (AID 743210; active means well fitted activation curve with a large enough effect in the signal ratio in the repeat runs, with a control signal flat, not every such curve was filed as active; the % refers to the signal ratio; further: potency means the concentration at half of the fitted maximal effect; on activation: series mostly up to about 63 µM)
# Summary of the method: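 Heat shock element–beta-lactamase HeLa reporter cells; qHTS with compounds for 5 h at 37 C; detection by FRET substrate fluorescence after 2.5 h at RT.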
# [9] = qHTS assay to identify small molecule agonists of the peroxisome proliferator-activated receptor delta (PPARd) signaling pathway - cell viability counter screen (AID 743211); further: nearly all actives have a fitted effect of over 55% in size
# Summary of the method: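 Counter screen for cytotoxicity run in parallel with the PPARd reporter screen. Beta-lactamase reporter HEK293H cells exposed to compounds 17 h; ATP-based CellTiter-Glo luminescence quantified viability.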
# [10] = qHTS assay to identify small molecule antagonists of the peroxisome proliferator-activated receptor delta (PPARd) signaling pathway - cell viability counter screen (AID 743213); further: nearly all actives have a fitted effect of over 50% in size
# Summary of the method: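 Same-well viability: cells pre-incubated 5 h, dosed with compound plus 300 nM L165041, kept 17 h at 37 C, FRET substrate 2 h RT, then CellTiter-Glo 30 min RT and luminescence.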
# [11] = molecular target: Bile acid receptor (Homo sapiens) (UniProt Q96RI1); test: qHTS assay to identify small molecule antagonists of the farnesoid-X-receptor (FXR) signaling pathway (AID 743217; active means well fitted inhibition curve with a large enough effect in the signal ratio in the repeat runs, not every such curve was filed as active; the % refers to the signal ratio)
# Summary of the method: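 FRET fluorescence after 2 h room-temperature LiveBLAzer loading gives the readout. Prior step: FXR-bla HEK 293T cells, seeded and incubated 5 h, received test compounds plus 50 uM final CDCA for 16 h at 37 °C.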
# [12] = qHTS assay to identify small molecule agonists of the farnesoid-X-receptor (FXR) signaling pathway - cell viability counter screen (AID 743218); further: nearly all actives have a fitted effect of over 45% in size
# Summary of the method: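 Readout: CellTiter-Glo luminescence, 30 min RT, multiplexed after the FXR-bla FRET reading. HEK 293T FXR-UAS-bla cells received compound 5 h post-plating and were incubated 16 h at 37 C.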
# [13] = molecular target: Bile acid receptor (Homo sapiens) (UniProt Q96RI1); test: qHTS assay to identify small molecule agonists of the farnesoid-X-receptor (FXR) signaling pathway (AID 743220; active means well fitted activation curve with a large enough effect in the signal ratio in the repeat runs, not every such curve was filed as active; the % refers to the signal ratio)
# Summary of the method: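 FXR-UAS-bla HEK 293T cells carrying a UAS-driven beta-lactamase reporter were plated for 5 h at 37C/5% CO2, then exposed to DMSO-dissolved Tox21 10K compounds for 16 h at 37C. A LiveBLAzer B/G FRET substrate was loaded for 2 h at room temperature before fluorescence reading.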
# [14] = qHTS assay to identify small molecule antagonists of the farnesoid-X-receptor (FXR) signaling pathway - cell viability counter screen (AID 743221; active means well fitted cell-killing curve with a large enough effect in the repeat runs, not every such curve was filed as active; further: nearly all actives have a fitted effect of over 50% in size)
# Summary of the method: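 Multiplexed counter screen: viability of FXR-bla HEK 293T cells under agonist stimulation by chenodeoxycholic acid (50 uM, final) and test compound for 16 h at 37 C, measured by CellTiter-Glo luminescence in the reporter wells.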
# [15] = molecular target: Vitamin D3 receptor (Homo sapiens) (UniProt P11473); test: qHTS assay to identify small molecule agonists of the vitamin D receptor (VDR) signaling pathway (AID 743222; calls by dose curve)
# Summary of the method: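 Following 4 h attachment at 37C, VDR-bla cells (2,000 per well) received DMSO-dissolved compounds or controls. After 16 h incubation, LiveBLAzer B/G FRET substrate was added and fluorescence read 2 h later at room temperature.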
# [16] = molecular target: Vitamin D3 receptor (Homo sapiens) (UniProt P11473); test: qHTS assay to identify small molecule antagonists of the vitamin D receptor (VDR) signaling pathway (AID 743223; active means well fitted inhibition curve with a large enough effect in the signal ratio in the repeat runs, not every such curve was filed as active; the % refers to the signal ratio)
# Summary of the method: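 Cells carrying a VDR-driven beta-lactamase reporter (VDR-bla) were co-treated with compound and 3 nM final 1alpha,25-dihydroxyvitamin D3 for 16 h at 37C; reporter activity was measured as FRET substrate fluorescence after 2 h at room temperature.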
# [17] = qHTS assay for small molecule agonists of the antioxidant response element (ARE) signaling pathway (AID 743202; active means well fitted activation curve with a large enough effect in the signal ratio in the repeat runs, not every such curve was filed as active; the % refers to the signal ratio)
# Summary of the method: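 Following a 16 h, 37 C exposure of reporter HepG2 cells (ARE-driven beta-lactamase, 2,000 cells/well) to compounds, FRET substrate was applied for 2 h at room temperature and fluorescence intensity recorded.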
# [18] = qHTS assay to identify small molecule agonists of the vitamin D receptor (VDR) signaling pathway - cell viability counter screen (AID 743224); further: nearly all actives have a fitted effect of over 50% in size; further: potency means the concentration at half of the fitted maximal effect
# Summary of the method: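 In parallel with the bla FRET readout, cytotoxicity toward VDR-bla cells after 16 h compound exposure was assessed by CellTiter-Glo, with luminescence recorded after a 30 min room-temperature incubation.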
# [19] = molecular target: Peroxisome proliferator-activated receptor delta (Homo sapiens) (UniProt Q03181); test: qHTS assay to identify small molecule agonists of the peroxisome proliferator-activated receptor delta (PPARd) signaling pathway (AID 743212; calls by dose curve)
# Summary of the method: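 Beta-lactamase reporter read by fluorescence (LiveBLAzer B/G FRET, 2 h, room temperature). Test agents, in DMSO, incubated at 37 C with PPARd-bla HEK293H cells.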
# [20] = molecular target: Peroxisome proliferator-activated receptor delta (Homo sapiens) (UniProt Q03181); test: qHTS assay to identify small molecule antagonists of the peroxisome proliferator-activated receptor delta (PPARd) signaling pathway (AID 743215; active means well fitted inhibition curve with a large enough effect in the signal ratio in the repeat runs, not every such curve was filed as active; the % refers to the signal ratio;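 further: cells stimulated with agonist L165041 at 300 nM final during compound exposure; series mostly up to about 62 µM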)
# Summary of the method: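 Fluorescence from cleaved LiveBLAzer B/G FRET substrate (2 h, room temperature) reports PPARd-driven beta-lactamase in HEK293H UAS-bla cells. Cells had been treated 17 h at 37 C with compound plus 300 nM final L165041.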
# Bile acid receptor (Homo sapiens), sequence (Q96RI1 whole entry, looked up): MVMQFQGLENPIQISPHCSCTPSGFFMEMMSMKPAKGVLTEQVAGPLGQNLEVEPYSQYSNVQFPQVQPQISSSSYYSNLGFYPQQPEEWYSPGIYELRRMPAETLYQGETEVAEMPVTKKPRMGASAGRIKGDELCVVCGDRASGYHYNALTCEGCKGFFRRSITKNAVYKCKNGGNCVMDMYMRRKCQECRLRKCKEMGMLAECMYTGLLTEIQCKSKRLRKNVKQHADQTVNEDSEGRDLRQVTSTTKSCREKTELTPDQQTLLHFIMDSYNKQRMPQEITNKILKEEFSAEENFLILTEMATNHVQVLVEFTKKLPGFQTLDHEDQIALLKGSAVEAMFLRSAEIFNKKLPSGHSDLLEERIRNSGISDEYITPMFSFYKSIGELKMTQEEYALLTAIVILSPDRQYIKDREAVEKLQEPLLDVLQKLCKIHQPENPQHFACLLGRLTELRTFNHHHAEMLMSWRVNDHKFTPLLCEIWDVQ
# Peroxisome proliferator-activated receptor gamma (Homo sapiens), sequence (P37231 whole entry, looked up): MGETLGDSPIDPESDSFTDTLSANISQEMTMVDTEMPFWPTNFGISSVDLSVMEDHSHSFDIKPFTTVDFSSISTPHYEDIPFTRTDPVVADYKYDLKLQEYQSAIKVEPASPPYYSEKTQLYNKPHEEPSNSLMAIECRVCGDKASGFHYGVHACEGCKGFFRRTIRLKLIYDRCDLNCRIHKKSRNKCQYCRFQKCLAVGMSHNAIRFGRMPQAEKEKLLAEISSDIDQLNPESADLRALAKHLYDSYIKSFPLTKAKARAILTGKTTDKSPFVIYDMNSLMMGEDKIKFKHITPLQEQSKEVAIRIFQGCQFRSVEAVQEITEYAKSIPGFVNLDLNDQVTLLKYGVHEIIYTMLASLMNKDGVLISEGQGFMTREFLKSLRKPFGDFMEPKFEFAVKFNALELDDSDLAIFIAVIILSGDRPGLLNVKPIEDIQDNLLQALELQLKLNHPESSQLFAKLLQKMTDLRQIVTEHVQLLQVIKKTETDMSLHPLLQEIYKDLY
# Vitamin D3 receptor (Homo sapiens), sequence (P11473 whole entry, looked up): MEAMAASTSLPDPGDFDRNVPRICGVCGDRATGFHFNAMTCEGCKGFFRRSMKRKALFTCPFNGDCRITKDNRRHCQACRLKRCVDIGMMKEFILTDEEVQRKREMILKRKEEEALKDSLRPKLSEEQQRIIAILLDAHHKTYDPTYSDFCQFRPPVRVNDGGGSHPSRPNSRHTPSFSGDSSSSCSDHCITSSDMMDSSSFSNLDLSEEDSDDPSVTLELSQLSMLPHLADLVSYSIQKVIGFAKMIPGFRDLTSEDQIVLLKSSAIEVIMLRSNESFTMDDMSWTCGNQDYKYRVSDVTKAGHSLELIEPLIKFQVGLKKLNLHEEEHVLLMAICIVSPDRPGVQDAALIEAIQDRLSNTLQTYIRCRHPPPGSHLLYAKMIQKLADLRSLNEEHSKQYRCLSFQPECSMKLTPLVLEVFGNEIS
# Aryl hydrocarbon receptor (Homo sapiens), sequence (P35869 whole entry, looked up): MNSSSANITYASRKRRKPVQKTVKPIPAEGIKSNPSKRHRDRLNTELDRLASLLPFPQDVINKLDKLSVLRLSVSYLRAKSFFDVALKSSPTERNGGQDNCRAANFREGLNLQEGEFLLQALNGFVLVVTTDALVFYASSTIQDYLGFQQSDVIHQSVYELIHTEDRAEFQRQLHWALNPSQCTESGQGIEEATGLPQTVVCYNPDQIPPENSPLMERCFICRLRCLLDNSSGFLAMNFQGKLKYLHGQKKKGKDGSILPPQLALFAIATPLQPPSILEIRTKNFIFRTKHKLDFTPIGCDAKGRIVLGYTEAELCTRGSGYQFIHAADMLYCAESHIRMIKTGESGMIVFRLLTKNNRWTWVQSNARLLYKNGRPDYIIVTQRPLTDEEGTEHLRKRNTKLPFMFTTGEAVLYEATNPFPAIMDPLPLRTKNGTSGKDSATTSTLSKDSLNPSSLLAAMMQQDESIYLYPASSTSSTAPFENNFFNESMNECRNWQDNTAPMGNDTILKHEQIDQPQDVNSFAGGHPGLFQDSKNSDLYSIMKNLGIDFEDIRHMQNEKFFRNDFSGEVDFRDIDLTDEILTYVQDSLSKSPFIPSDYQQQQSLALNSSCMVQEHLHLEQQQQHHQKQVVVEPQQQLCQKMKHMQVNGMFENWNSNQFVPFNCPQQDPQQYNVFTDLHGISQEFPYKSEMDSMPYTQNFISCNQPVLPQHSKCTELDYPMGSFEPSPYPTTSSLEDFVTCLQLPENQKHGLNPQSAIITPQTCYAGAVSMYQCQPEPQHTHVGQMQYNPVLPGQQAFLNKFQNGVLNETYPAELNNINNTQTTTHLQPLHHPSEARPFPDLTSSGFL
# Peroxisome proliferator-activated receptor delta (Homo sapiens), sequence (Q03181 whole entry, looked up): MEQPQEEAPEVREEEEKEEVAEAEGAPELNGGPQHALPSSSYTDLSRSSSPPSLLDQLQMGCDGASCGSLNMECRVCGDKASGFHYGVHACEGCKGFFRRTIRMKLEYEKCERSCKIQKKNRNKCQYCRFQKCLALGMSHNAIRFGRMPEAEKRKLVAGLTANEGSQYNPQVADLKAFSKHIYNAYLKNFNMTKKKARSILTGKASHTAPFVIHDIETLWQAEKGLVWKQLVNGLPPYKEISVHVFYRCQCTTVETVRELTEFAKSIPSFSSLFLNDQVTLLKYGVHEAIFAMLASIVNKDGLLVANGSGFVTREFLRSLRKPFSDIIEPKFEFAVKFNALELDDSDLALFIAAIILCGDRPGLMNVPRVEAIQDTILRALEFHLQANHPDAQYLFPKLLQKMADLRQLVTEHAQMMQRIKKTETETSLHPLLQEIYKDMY
SMILES,Potency [1],Potency [2],Potency [3],Potency [4],Potency [5],Potency [6],Potency [7],Potency [8],Potency [9],Potency [10],Potency [11],Potency [12],Potency [13],Potency [14],Potency [15],Potency [16],Potency [17],Potency [18],Potency [19],Potency [20]
Cc1ccc(C(C)C)cc2c(C)ccc1-2,inactive,inactive,inactive,inactive,inactive,inactive,inactive,inactive,inactive,inactive,inactive,inactive,inactive,inactive,inactive,inactive,,,,
CCCC1CCC(=O)CC1,inactive,inactive,inactive,inactive,,inactive,inactive,,inactive,,,inactive,,inactive,,,inactive,inactive,,
Clc1ccnc(Cl)n1,inactive,inactive,inactive,inactive,inactive,inactive,inactive,,inactive,inactive,,inactive,,inactive,inactive,,inactive,,,
O[C@@H]([C@H](O)[C@H](O)CBr)[C@H](O)CBr,inactive,inactive,inactive,inactive,inactive,,inactive,inactive,inactive,,inactive,inactive,inactive,inactive,,,inactive,inactive,inactive,inactive
O=C(Nc1ccc2c(O)c(N=Nc3ccc(N=Nc4ccc(S(=O)(=O)O)cc4)cc3)c(S(=O)(=O)O)cc2c1)c1ccccc1,inactive,19.3 µM (active),inactive,inactive,inactive,inactive,inactive,inactive,inactive,,,inactive,,inactive,inactive,inactive,,inactive,,
NC(=S)NC(N)=S,inactive,inactive,inactive,inactive,inactive,inactive,inactive,34.7 µM (active),inactive,,,inactive,,inactive,,inactive,inactive,,,
CC(C)CCCCCOC(=O)CCS,inactive,inactive,inactive,inactive,inactive,,inactive,inactive,inactive,inactive,,inactive,,inactive,inactive,inactive,,,inactive,inactive
OC1CCCc2ccccc21 (stereo not given),inactive,inactive,inactive,inactive,inactive,inactive,inactive,inactive,inactive,inactive,,inactive,,inactive,inactive,inactive,inactive,,,
Cc1cc(C(C)(C)C)cc(C)c1CC1=NCCN1,inactive,inactive,inactive,inactive,inactive,inactive,inactive,inactive,inactive,inactive,inactive,inactive,inactive,inactive,,,inactive,,inactive,
O=C(/C=C/c1ccccc1)OC/C=C/c1ccccc1,inactive,inactive,inactive,inactive,,inactive,inactive,,inactive,inactive,inactive,,inactive,inactive,inactive,inactive,,,inactive,
CC(C)(C)C1CCC(=O)CC1,inactive,inactive,inactive,inactive,inactive,inactive,,,,,inactive,inactive,,inactive,inactive,inactive,inactive,49 µM (active),inactive,
CCCNCCC,inactive,inactive,inactive,inactive,inactive,,inactive,inactive,inactive,inactive,inactive,inactive,inactive,inactive,inactive,,inactive,inactive,inactive,inactive
C[C@@H](O)[C@H](N)C(=O)O,inactive,inactive,inactive,inactive,inactive,inactive,inactive,inactive,inactive,inactive,inactive,inactive,inactive,inactive,,,inactive,inactive,inactive,inactive
OC[C@H]1O[C@H](O[C@H]2O[C@H](CO)[C@@H](O)[C@H](O)[C@H]2O)[C@H](O)[C@@H](O)[C@@H]1O,inactive,inactive,inactive,inactive,inactive,inactive,inactive,,inactive,inactive,inactive,inactive,inactive,inactive,inactive,,inactive,inactive,,
NC(=O)c1cccc([N+](=O)[O-])c1,inactive,inactive,inactive,inactive,inactive,inactive,inactive,,inactive,,,inactive,,inactive,,,inactive,inactive,inactive,inactive
CCN(CCN)c1cccc(C)c1,inactive,inactive,inactive,inactive,,,inactive,,inactive,inactive,,inactive,,inactive,inactive,inactive,inactive,inactive,,
c1ccsc1,inactive,inactive,inactive,inactive,inactive,,inactive,inactive,inactive,inactive,,inactive,,inactive,,inactive,,inactive,inactive,
